In PubChem BioAssay (NCI):
Compounds without any hit were thinned out: in the full panel of roughly 79,000, 15% have a hit. Activity calls are given as the source filed them. Cut-off read from the data, not from the text of the source: active = growth inhibition above about 70%; inactive = the rest.

Experiment: NCI Yeast Anticancer Drug Screen. Data for the mec2-1 strain (AID 157)
Settings: S. cerevisiae mec2-1 strain, at 50.0 µM, hits give high values
Procedure, shortened: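 Cells of the genetically defined mec2-1 yeast strain are incubated with test compound. Inhibition of growth is calculated against vehicle-treated controls.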
In the case of O=C1CC=NC(=S)N1, the growth inhibition is reported as 7% (inactive). In the case of N#C/C(=C1/Sc2c(nc[nH]c2=O)N1c1ccccc1)c1nc2ccccc2[nH]1, the growth inhibition is reported as -14.4% (inactive). With C=C1C(=O)OC2C1C(OC(=O)/C(C)=C/C)CC1(C)C(=O)CCC(=C)C21 (stereo unspecified) the growth inhibition was 47% (inactive). For O=C1OCCC1n1cc(F)c(=O)[nH]c1=O (stereo unspecified), the growth inhibition was -5.3% (inactive). In the case of CCC(C)(CC)OC(=O)c1ccc([N+](=O)[O-])cc1, the growth inhibition is reported as -0.45% (inactive). With C/C=C(\C)C(=O)OC1C2C(C)=CC(=O)C(O)C2(C)C2C3(O)OCC24C1OC(=O)C(OC(C)=O)C4C(C)C3O (stereo unspecified) the growth inhibition was 93.3% (active). In the case of Cc1cc(C)c2ccc(NN=O)nc2n1, the growth inhibition is reported as 9.75% (inactive). In the case of C1CCSCCCCCSCCCCCSCCCCCSCC1, the growth inhibition is reported as -7.55% (inactive). In the case of CC(=O)N(CN1C(=O)CCC1C(=O)O)c1ccccc1 (stereo unspecified), the growth inhibition is reported as -0.55% (inactive). For Cc1ccc(CN2CCOCC2)c(O)c1, the growth inhibition was 9.15% (inactive). For CC1CCC/C1=C(/I)C(=O)c1ccccc1 (stereo unspecified), the growth inhibition was -6.75% (inactive). For CN1CCCC2C3=CC=C4CC(O)CCC4(C)C3CCC21C (stereo unspecified), the growth inhibition was 21.5% (inactive). In the case of O=c1c2c(oc3cc(OCC4CO4)ccc13)CCC2 (stereo unspecified), the growth inhibition is reported as -7.7% (inactive). In the case of COc1cc(/C=C/C=C2\CCC/C(=C\C=C\c3ccc(O)c(OC)c3)C2=O)ccc1O, the growth inhibition is reported as -0.05% (inactive). For O=CN/C=C\c1cc(O)ccc1O, the growth inhibition was 4.45% (inactive). With O=C1NC(=O)N2CCCOC2C1c1ccccc1 (stereo unspecified) the growth inhibition was -5.5% (inactive). In the case of C=CCC(C)C(=O)NNC(=O)C(C)CC=C (stereo unspecified), the growth inhibition is reported as -9.15% (inactive).

Experiment: NCI Yeast Anticancer Drug Screen. Data for the sgs1 mgt1 strain (AID 161);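 note: 0% = growth of cultures given vehicle only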
Settings: S. cerevisiae sgs1 mgt1 strain, at 50.0 µM, hits give high values
Procedure, shortened: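 Genetically altered yeast, compound exposure, growth inhibition relative to vehicle.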
For O=C1C(O)CCN1C1CCCCC1 (stereo unspecified), the growth inhibition was -0.3% (inactive). With C[P+](C)(C)c1ccccc1 the growth inhibition was 4.95% (inactive). In the case of Cc1nc2c(SCc3ccccc3)ncnc2o1, the growth inhibition is reported as 14.9% (inactive). With BrC1(C2(Br)N(c3ccccc3)CCN2c2ccccc2)N(c2ccccc2)CCN1c1ccccc1 the growth inhibition was 42.4% (inactive). For CCOC(=O)C(F)(F)C(F)(F)C(F)(F)F, the growth inhibition was 9.1% (inactive). In the case of CC(=O)Nc1nc(NC(C)=O)c2nc(C)cnc2n1, the growth inhibition is reported as -2.35% (inactive). In the case of CCOC(=O)NC(=O)c1cn(CC(=O)NCC(=O)NCC(=O)N2CCN(CCn3c(C)nc(C(N)=O)c3N)CC2)c(=O)[nH]c1=O, the growth inhibition is reported as 5.25% (inactive). For Cc1cc(C)[n+]([O-])c(C)c1, the growth inhibition was -2.75% (inactive). For CCN(CC)c1c(C)nnn1C1OC(COC(C)=O)C(OC(C)=O)C(OC(C)=O)C1OC(C)=O (stereo unspecified), the growth inhibition was -19.9% (inactive). With C[Si](C)(/C(=C/COCc1ccccc1)CCOC1CCCCO1)c1ccccc1 (stereo unspecified) the growth inhibition was -17.1% (inactive). For N#Cc1cnsc1, the growth inhibition was 4.75% (inactive). In the case of O=[N+]([O-])c1ccc(N/N=C/c2ccccn2)nc1, the growth inhibition is reported as 10.1% (inactive). With COC(=O)CCC(=O)NC1=C(NCc2ccccc2)C(=O)c2ccccc2C1=O the growth inhibition was 31.1% (inactive). In the case of CC1=CC(OC2CCCCO2)CC(C)(C)C1 (stereo unspecified), the growth inhibition is reported as -11% (inactive). With CCCCN(CCCC)CC(O)c1cc2ccc(Cl)cc2nc1-c1ccc(Cl)cc1 (stereo unspecified) the growth inhibition was 85.5% (active). For COC(=O)NC(Nc1ccc(Cl)cc1Cl)(C(F)(F)F)C(F)(F)F, the growth inhibition was 12.2% (inactive). With S=c1c2ccccc2c(=S)n2n1CC=CC2 the growth inhibition was 2.3% (inactive). For CCCCCCCCCCCCCCC[N+](C)(C)C, the growth inhibition was 36.1% (inactive). For CC(=O)NNc1nc(C)c(C(/C=C/c2ccc(Cl)cc2)=N\NS(=O)(=O)c2ccc(C)cc2)s1, the growth inhibition was 19.6% (inactive). In the case of NCC(=O)Nc1ccc(C(=O)O)cc1, the growth inhibition is reported as 7.6% (inactive). In the case of C=C1CCC2[C@@H](CCC3[C@]2(C)CCC[C@]3(C)C(=O)OC)[C@@H]1CC=O (stereo partly specified), the growth inhibition is reported as 9.25% (inactive). For COc1ccc(C2=CCCCc3cc(O)c(OC)cc32)cc1, the growth inhibition was 97.2% (active). In the case of CNC(=O)OCc1c(COC(=O)NC)c(-c2ccc(S(=O)(=O)c3ccccc3)cc2)n(C)c1C, the growth inhibition is reported as -1.95% (inactive). In the case of O=C1CC=NC(=S)N1, the growth inhibition is reported as 8.75% (inactive). With N#C/C(=C1/Sc2c(nc[nH]c2=O)N1c1ccccc1)c1nc2ccccc2[nH]1 the growth inhibition was -51.9% (inactive). With C=C1C(=O)OC2C1C(OC(=O)/C(C)=C/C)CC1(C)C(=O)CCC(=C)C21 (stereo unspecified) the growth inhibition was 52.8% (inactive). With O=C1OCCC1n1cc(F)c(=O)[nH]c1=O (stereo unspecified) the growth inhibition was -3.45% (inactive). In the case of CCC(C)(CC)OC(=O)c1ccc([N+](=O)[O-])cc1, the growth inhibition is reported as 5.05% (inactive). With C/C=C(\C)C(=O)OC1C2C(C)=CC(=O)C(O)C2(C)C2C3(O)OCC24C1OC(=O)C(OC(C)=O)C4C(C)C3O (stereo unspecified) the growth inhibition was 92.8% (active).
